The panel holds about 83,000 compounds, 20% with a hit somewhere; the sample as a whole holds those more often.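 Single-concentration screen, 48 h exposure, 96-well plates. Endpoint: percent growth. Below 10 = active.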 A number with no mark means an inactive call. The source made the active and inactive calls.
Assays:
Experiment in all cases: NCI-60 one-dose screen, 48 h (100 = growth as untreated, 0 = no growth, -100 = all killed)
Settings in all cases: 10 µM unless noted
HCT-15 colon = test system: HCT-15 colon
HT29 colon = test system: HT29 colon
SNB-75 CNS = test system: SNB-75 CNS
SNB-19 CNS = test system: SNB-19 CNS
U251 CNS = test system: U251 CNS
PC-3 prostate = test system: PC-3 prostate
SK-MEL-5 melanoma = test system: SK-MEL-5 melanoma
UACC-62 melanoma = test system: UACC-62 melanoma
LOX IMVI melanoma = test system: LOX IMVI melanoma
SK-MEL-28 melanoma = test system: SK-MEL-28 melanoma
SK-MEL-2 melanoma = test system: SK-MEL-2 melanoma
EKVX NSCLC = test system: EKVX NSCLC
SN12C renal = test system: SN12C renal
UO-31 renal = test system: UO-31 renal
TK-10 renal = test system: TK-10 renal
ACHN renal = test system: ACHN renal
CAKI-1 renal = test system: CAKI-1 renal
A498 renal = test system: A498 renal
CCRF-CEM leukemia = test system: CCRF-CEM leukemia
MOLT-4 leukemia = test system: MOLT-4 leukemia

SMILES	growth (HCT-15 colon)	growth (HT29 colon)	growth (SNB-75 CNS)	growth (SNB-19 CNS)	growth (U251 CNS)	growth (PC-3 prostate)	growth (SK-MEL-5 melanoma)	growth (UACC-62 melanoma)	growth (LOX IMVI melanoma)	growth (SK-MEL-28 melanoma)	growth (SK-MEL-2 melanoma)	growth (EKVX NSCLC)	growth (SN12C renal)	growth (UO-31 renal)	growth (TK-10 renal)	growth (ACHN renal)	growth (CAKI-1 renal)	growth (A498 renal)	growth (CCRF-CEM leukemia)	growth (MOLT-4 leukemia)
COc1c2c(cc3c1C(=O)N[C@@H]1[C@@H](O)[C@@H](O)[C@H](O)C[C@@H]31)OCCO2	102%	106%	99.3%	102%	100%	97.7%	99.1%	96.7%	101%	106%	100%	98.2%	103%	86.4%	95.7%	103%	94%	104%	105%	99.6%
O=C(O)c1cn(C2CC2)c2cc(N3CCN(C(=O)N/N=C/c4cccc5ccccc45)CC3)c(F)cc2c1=O	97.9%	105%	97%	85.9%	100%	105%	94%	88.7%	67.8%	98.1%	101%	102%	96.6%	80.1%	94.1%	101%	90.1%	86.1%	112%	
Cc1ncc(C(=O)Nc2ccc(CN3CCN(C)CC3)c(C(F)(F)F)c2)cc1C#Cc1cnc(N)c2ccc(C#N)cc12	-77.4% (active)	-6.14% (active)	-11.5% (active)	52%	19.9%	11.7%	-79.7% (active)	-8.26% (active)	-90% (active)	-55.9% (active)	-6.37% (active)	50.4%	10.4%	-24.4% (active)	4.43% (active)	-79.6% (active)	-72.6% (active)	-41% (active)	3.7% (active)	
COc1ccc(C(=O)/C=C/c2ccccc2)cc1S(N)(=O)=O	44.1%	63.6%	87.2%	40%	26.2%	74%	88.2%	79.2%	42%	107%	89.8%	95.6%	44.9%	54.7%	66.8%	74.9%	82.3%	85.3%	57.8%	
C/C(=C(\c1ccc(OCCN2CCCCCC2)cc1)c1ccc(OC(=O)c2ccccc2)cc1)c1ccc(Cl)cc1	7.21% (active)	1.67% (active)	73.7%	57.9%	29.8%	33.8%	55.6%	28.4%	-38.9% (active)	51.7%	63%	68.6%	47.1%	26.7%	70.4%	77.1%	49.5%	86.9%	16%	
CCNC(=O)N1CCc2c(Br)c3c(c(OC)c2C1Cc1ccc(OC)cc1)OCO3 (centres undefined)	24.6%	14.4%	-7.7% (active)	49.7%	32.3%	27.9%	28.9%	20.7%	32.6%	55.9%	15.4%	54.4%	49.9%	40.2%	65.6%	33.6%	18.6%	-12.4% (active)	31.5%	
O=C1CCCCN1c1ccc(C2=NCCCN2)cc1	101%	87.6%	55%	89.2%	79.3%	79.9%	97.5%	90.3%	87.7%	91.4%	111%	97.8%	92.9%	79.1%	98.8%	95.7%	100%	93.7%	116%	80%
C[C@@H]1CN(c2cnc(C(=O)Nc3cc(F)cc4cccnc34)cn2)C[C@H](C)N1	35.7%	35.5%	69%	92.4%	76.6%	21.2%	102%	94.3%	72.7%	94%	105%	77%	83.2%	44.1%	72.2%	32.3%	66.2%	67.4%	26.9%	
